Screens from PubChem.
Wee1 stabilizer: human Wee1 degradation inhibition, primary screen. P30291. HeLa Luc-Wee1K328M stability, luciferase luminescence; 100% = proteasome inhibitor MG132 effect. reporter increase, % at 5 µM. 1.2% of 220,000 active. AID 1321;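 active means activation above the mean of all tested compounds plus 3 SD, set per screening run, cut at about 8.8% in these data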;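 further: cells exposed to compound for 20 h before luminescence read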
Target sequence (P30291 whole entry K328M): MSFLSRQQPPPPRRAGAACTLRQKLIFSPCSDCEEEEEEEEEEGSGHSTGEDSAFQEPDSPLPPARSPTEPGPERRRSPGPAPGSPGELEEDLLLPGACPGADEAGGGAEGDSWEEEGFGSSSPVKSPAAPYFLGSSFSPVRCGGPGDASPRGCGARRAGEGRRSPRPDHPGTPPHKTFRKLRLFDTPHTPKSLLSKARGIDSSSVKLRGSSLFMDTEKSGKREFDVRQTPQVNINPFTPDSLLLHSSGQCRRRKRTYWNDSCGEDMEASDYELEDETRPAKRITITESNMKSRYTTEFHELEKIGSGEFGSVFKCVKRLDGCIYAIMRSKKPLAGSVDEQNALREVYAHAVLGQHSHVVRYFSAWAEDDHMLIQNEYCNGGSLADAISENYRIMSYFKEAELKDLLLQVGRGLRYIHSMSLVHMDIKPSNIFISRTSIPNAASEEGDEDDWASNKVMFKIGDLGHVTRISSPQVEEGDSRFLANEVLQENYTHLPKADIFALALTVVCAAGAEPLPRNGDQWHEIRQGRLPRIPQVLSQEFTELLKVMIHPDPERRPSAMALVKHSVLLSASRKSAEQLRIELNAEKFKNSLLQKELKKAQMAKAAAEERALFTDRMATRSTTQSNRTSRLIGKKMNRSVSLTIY
p47phox inh: blocks human p47phox regulatory protein of NADPH oxidases; 0.53% of 220,000 active; AID 1274; p47phox/p22phox peptide binding, fluorescence polarization, 2 h; inhibition, % at 24.7 µM;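 active means inhibition above about 30%, limit read from the data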
EP2 modulator: modulates human prostaglandin E2 receptor EP2 signaling | P43116 | EP2-expressing cells, cAMP HTRF FRET, PGE2 co-stimulation | induction, % at 25 µM | 0.83% of 260,000 active;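 active means compounds whose cAMP rise, as percent of the full-agonist control response, exceeds 60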;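 further: rat C6 glioma line stably carrying human EP2 under a CMV promoter; the protocol text gives 20 µM as final concentration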
HSV replic up: HSV replication enhancement; HSV replication augmentation in cells, fold increase; maximum fold increase; 0.005% of 220,000 active; AID 1956; in the data active means maximum fold increase above about 1.5; inconclusive means no clear call, values can overlap the other calls; tested in PC3 cells
Furin inh: blocks human furin protease activity | P09958 | purified furin, fluorogenic substrate cleavage | inhibition, % at 20 µM or 30 µM | 0.061% of 220,000 active | AID 463115; in the data active means inhibition above about 25%
EP2 antag: inhibitors of human EP2 prostaglandin E2 receptor; 0.52% of 260,000 active; C6 glioma cells expressing human EP2, cAMP TR-FRET; cells stimulated with saturating PGE2; inhibition, % at 25 µM; P43116;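 active means percent inhibition above 40 after rounding to a whole number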;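 further: rat C6 glioma host cells with rolipram phosphodiesterase inhibitor present; the protocol text gives 20 µM as final concentration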
Hits are given with their value; ! = a repeat was not active. In the library only some 2.8% were active in any assay of this set; here they are far more common.

For CCOC(=O)c1csc(N)c1-c1ccc([N+](=O)[O-])cc1 the results were Wee1 stabilizer inactive, p47phox inh inactive, EP2 modulator 63.4, HSV replic up inactive, Furin inh inactive and EP2 antag inactive.
NC(=O)CCCc1nc(-c2ccccc2Cl)no1 was read as Wee1 stabilizer 10, p47phox inh inactive, EP2 modulator inactive, HSV replic up inactive, Furin inh inactive and EP2 antag inactive.
For Cc1cccc(NC(=S)N(CCN(C)C)Cc2cc3ccc(C)cc3[nH]c2=O)c1 the results were EP2 modulator inactive and EP2 antag inactive.
Screening CCn1c(SCC(=O)Nc2cc(F)ccc2C)nnc1-c1ccccc1O returned Wee1 stabilizer inactive, p47phox inh inactive, EP2 modulator inactive, HSV replic up inactive, Furin inh 32.2 and EP2 antag inactive.
`O=C(Nc1ccccc1)c1cc([N+](=O)[O-])ccc1Cl` gave p47phox inh 42, EP2 modulator inactive, HSV replic up inactive, Furin inh inactive and EP2 antag inactive.
CCC(CCC(C)C1CCC2C3CC=C4C[C@@H](OC(C)=O)CC[C@]4(C)C3CC[C@]12C)C(C)C (some centres undefined) was read as EP2 modulator inactive and EP2 antag inactive.
Screening CCOC(=O)n1c(=O)n(Cc2ccc(F)cc2)c2ccccc21 returned Wee1 stabilizer inactive, p47phox inh inactive, EP2 modulator inactive, HSV replic up inactive, Furin inh inactive and EP2 antag inactive.
COc1ccc(Br)cc1CNC(=O)CCc1nc(-c2ccc(C)cc2)no1 was read as Wee1 stabilizer inactive, p47phox inh inactive, EP2 modulator inactive, HSV replic up inactive, Furin inh 25.8 and EP2 antag inactive.
C[N+](C)(C)c1nc(N)nc2c1ncn2[C@H]1O[C@@H](CO)[C@H](O)[C@H]1O was read as EP2 modulator inactive and EP2 antag 44.6.
CC(=O)Nc1ccc(C(O)CN2CCC3(CC2)CC(O)c2cc(C)ccc2O3)cc1 (centres undefined) was read as EP2 modulator inactive and EP2 antag inactive.
For CC(C)CNc1nc2c(c(=O)n(C)c(=O)n2C)n1Cc1cccc(Br)c1 the results were Wee1 stabilizer inactive, p47phox inh inactive, EP2 modulator 61.9, HSV replic up inactive, Furin inh inactive and EP2 antag inactive.
`COc1ccc(C)cc1NC(=O)C(Sc1nnnn1C)c1ccccc1` (centres undefined) gave Wee1 stabilizer inactive, p47phox inh inactive, EP2 modulator inactive, HSV replic up inactive, Furin inh inactive and EP2 antag inactive.
`CCC(=O)NC(=S)Nc1cc(C(=O)O)ccc1OC` gave Wee1 stabilizer inactive, p47phox inh inactive, EP2 modulator inactive, HSV replic up inactive, Furin inh inactive and EP2 antag inactive.
O=C(c1ccc(Cl)cc1)c1ccc(OCC(=O)N2CCOCC2)cc1 was read as Wee1 stabilizer 9.6, p47phox inh inactive, EP2 modulator inactive, HSV replic up inactive, Furin inh inactive and EP2 antag inactive.
Screening O=C(CSc1nnc(-c2ccncc2)n1C1CCCCC1)NC1CCCC1 returned EP2 modulator inactive and EP2 antag inactive.
Screening Cc1ccc(NC(=O)c2cccs2)cc1NC(=O)c1cc2c(C)nn(-c3ccccc3)c2s1 returned EP2 modulator 70.5 and EP2 antag inactive.
`CCc1ccc(Nc2cc(=O)n(C3CCCCC3)c(=O)[nH]2)cc1` gave Wee1 stabilizer inactive, p47phox inh inactive, EP2 modulator inactive, HSV replic up inactive, Furin inh inactive and EP2 antag inactive.
Cc1ccc2[nH]c(=O)c(CN(Cc3nnnn3C3CCCCC3)C3CCCCC3)cc2c1 was read as EP2 modulator 69.1 and EP2 antag inactive.
O=C(N/N=C/c1cccc(O)c1)c1cc(-c2ccc3c(c2)OCO3)n[nH]1 was read as Wee1 stabilizer inactive, p47phox inh inactive, EP2 modulator inactive, HSV replic up inactive, Furin inh inactive and EP2 antag 64.2.
Screening Cc1ccc(-n2c(=O)[nH]c3c(oc4ccccc43)c2=O)cc1 returned Wee1 stabilizer inactive, p47phox inh inactive, EP2 modulator inactive, HSV replic up inactive, Furin inh inactive and EP2 antag inactive.
